From the supplement of paper PMC8975748
Where a name gives a salt, the structure may show the parent alone. ± gives the standard deviation of the averaged measurements.

Experiments:
[1] = tested on: Saccharomyces cerevisiae BY4741 SeMeCo community; assay: mean cell size (pixel area) (pixels); higher = larger cells; settings: 10 µM; 24 h; SM minimal medium
Procedure, shortened: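 For 24 h, 70 µl of yeast culture diluted to OD600 = 0.3 from an overnight preculture at OD600 = 1.0 was kept in SM medium in 384-well plates acoustically predosed with drug, final 10 µM. The strain was Saccharomyces cerevisiae BY4741 forming a fluorescent community of four plasmids, each complementing one auxotrophy and carrying a fluorescent marker. Automated confocal microscopy of paraformaldehyde-fixed cells, analysed in Harmony, provided mean cell pixel area per well, which was averaged over 3 replicates. Same SeMeCo high-content imaging drug screen: Selleck FDA-approved drugs at 10 µM, 24 h in SM medium, 384-well plates, 3 replicates.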

[2] = tested on: Saccharomyces cerevisiae BY4741 SeMeCo community; assay: z-score of subpopulation abundance vs DMSO median, subpopulation auxotrophic for M; higher = larger share of this subpopulation than in DMSO controls; settings: 10 µM; 24 h; SM minimal medium; subpopulation (auxotrophy): M
Procedure, shortened: (§1)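 Scoring was based on each subpopulation's abundance, expressed as a z-score against the vehicle-well median. A Saccharomyces cerevisiae BY4741 community with four plasmids, each restoring one auxotrophy and encoding a distinct fluorescent protein, was pre-grown overnight to OD600 1.0, diluted to 0.3, and added at 70 µl to 384-well plates acoustically predosed with library drugs (10 µM final). It then grew 24 h in minimal SM medium before paraformaldehyde fixation and automated confocal microscopy, with single-auxotroph fluorescent strains setting thresholds and autofluorescence correction.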

[3] = tested on: Saccharomyces cerevisiae BY4741 SeMeCo community; assay: z-score of subpopulation abundance vs DMSO median, subpopulation auxotrophic for L; higher = larger share of this subpopulation than in DMSO controls; settings: 10 µM; 24 h; SM minimal medium; subpopulation (auxotrophy): L
Procedure, shortened: as §1

[4] = tested on: Saccharomyces cerevisiae BY4741 SeMeCo community; assay: z-score of subpopulation abundance vs DMSO median, subpopulation auxotrophic for U; higher = larger share of this subpopulation than in DMSO controls; settings: 10 µM; 24 h; SM minimal medium; subpopulation (auxotrophy): U
Procedure, shortened: as §1

[5] = tested on: Saccharomyces cerevisiae BY4741 SeMeCo community; assay: z-score of subpopulation abundance vs DMSO median, subpopulation auxotrophic for LU; higher = larger share of this subpopulation than in DMSO controls; settings: 10 µM; 24 h; SM minimal medium; subpopulation (auxotrophy): LU
Procedure, shortened: as §1

[6] = tested on: Saccharomyces cerevisiae BY4741 SeMeCo community; assay: z-score of subpopulation abundance vs DMSO median, subpopulation auxotrophic for LM; higher = larger share of this subpopulation than in DMSO controls; settings: 10 µM; 24 h; SM minimal medium; subpopulation (auxotrophy): LM
Procedure, shortened: as §1

[7] = tested on: Saccharomyces cerevisiae BY4741 SeMeCo community; assay: z-score of subpopulation abundance vs DMSO median, subpopulation auxotrophic for HM; higher = larger share of this subpopulation than in DMSO controls; settings: 10 µM; 24 h; SM minimal medium; subpopulation (auxotrophy): HM
Procedure, shortened: as §1

[8] = tested on: Saccharomyces cerevisiae BY4741 SeMeCo community; assay: z-score of subpopulation abundance vs DMSO median, subpopulation auxotrophic for UM; higher = larger share of this subpopulation than in DMSO controls; settings: 10 µM; 24 h; SM minimal medium; subpopulation (auxotrophy): UM
Procedure, shortened: as §1

[9] = tested on: Saccharomyces cerevisiae BY4741 SeMeCo community; assay: z-score of subpopulation abundance vs DMSO median, subpopulation auxotrophic for HL; higher = larger share of this subpopulation than in DMSO controls; settings: 10 µM; 24 h; SM minimal medium; subpopulation (auxotrophy): HL
Procedure, shortened: as §1

[10] = tested on: Saccharomyces cerevisiae BY4741 SeMeCo community; assay: z-score of subpopulation abundance vs DMSO median, subpopulation auxotrophic for HLM; higher = larger share of this subpopulation than in DMSO controls; settings: 10 µM; 24 h; SM minimal medium; subpopulation (auxotrophy): HLM
Procedure, shortened: as §1

[11] = tested on: Saccharomyces cerevisiae BY4741 SeMeCo community; assay: z-score of subpopulation abundance vs DMSO median, subpopulation auxotrophic for HUM; higher = larger share of this subpopulation than in DMSO controls; settings: 10 µM; 24 h; SM minimal medium; subpopulation (auxotrophy): HUM
Procedure, shortened: as §1

[12] = tested on: Saccharomyces cerevisiae BY4741 SeMeCo community; assay: z-score of subpopulation abundance vs DMSO median, subpopulation auxotrophic for LUM; higher = larger share of this subpopulation than in DMSO controls; settings: 10 µM; 24 h; SM minimal medium; subpopulation (auxotrophy): LUM
Procedure, shortened: as §1

[13] = tested on: Saccharomyces cerevisiae BY4741 SeMeCo community; assay: z-score of subpopulation abundance vs DMSO median, subpopulation auxotrophic for HLUM; higher = larger share of this subpopulation than in DMSO controls; settings: 10 µM; 24 h; SM minimal medium; subpopulation (auxotrophy): HLUM
Procedure, shortened: as §1

[14] = tested on: Saccharomyces cerevisiae BY4741 SeMeCo community; assay: z-score of prototroph abundance vs DMSO median; higher = larger share of this subpopulation than in DMSO controls; settings: 10 µM; 24 h; SM minimal medium; subpopulation (auxotrophy): Prototroph
Procedure, shortened: as §1

[15] = tested on: Saccharomyces cerevisiae BY4741 SeMeCo community; assay: z-score of subpopulation abundance vs DMSO median, subpopulation auxotrophic for H; higher = larger share of this subpopulation than in DMSO controls; settings: 10 µM; 24 h; SM minimal medium; subpopulation (auxotrophy): H
Procedure, shortened: as §1

[16] = tested on: Saccharomyces cerevisiae BY4741 SeMeCo community; assay: z-score of subpopulation abundance vs DMSO median, subpopulation auxotrophic for HU; higher = larger share of this subpopulation than in DMSO controls; settings: 10 µM; 24 h; SM minimal medium; subpopulation (auxotrophy): HU
Procedure, shortened: as §1

Row | Structure (SMILES) | mean cell size [1] | z-score of subpopulation abundance [2] | z-score of subpopulation abundance [3] | z-score of subpopulation abundance [4] | z-score of subpopulation abundance [5] | z-score of subpopulation abundance [6] | z-score of subpopulation abundance [7] | z-score of subpopulation abundance [8] | z-score of subpopulation abundance [9] | z-score of subpopulation abundance [10] | z-score of subpopulation abundance [11] | z-score of subpopulation abundance [12] | z-score of subpopulation abundance [13] | z-score of prototroph abundance [14] | z-score of subpopulation abundance [15] | z-score of subpopulation abundance [16]
1 | CCCCc1oc2ccccc2c1C(=O)c1cc(I)c(OCCN(CC)CC)c(I)c1 [Amiodarone HCl] | 11.3 ± 0.26 | 9.41 | -2.82 | -0.62 | -1.37 | 1.3 | 3.86 | 9.26 | 3.55 | 5.74 | 4.79 | 6.07 | 5.2 | – | – | –
2 | OCc1ccc(Cl)cc1Cl [2,4-dichlorobenzyl alcohol] | 12.32 ± 0.052 | -0.73 | 0.8 | 0.58 | 1.19 | 0.21 | -0.64 | -0.17 | 0.12 | – | -0.47 | – | 0.69 | -0.15 | 0 | -0.65
3 | C=CC1=C(C(=O)O)N2C(=O)[C@@H](NC(=O)/C(=N\OCC(=O)O)c3csc(N)n3)[C@H]2SC1 [Cefixime] | – | -0.61 | -0.33 | 0.43 | -0.02 | -0.13 | -0.97 | -0.25 | – | -0.25 | -0.75 | -1.01 | -0.73 | 0.71 | -0.5 | 0.1
4 | Cc1c(-c2ccc(O)cc2)n(Cc2ccc(OCCN3CCCCCC3)cc2)c2ccc(O)cc12 [Bazedoxifene HCl] | 12.54 ± 0.11 | 0.94 | -0.9 | -0.23 | 0.03 | 0.49 | 1.47 | – | 1.1 | – | -0.15 | 0.03 | -0.25 | -0.43 | 1.47 | -0.01
5 | COCCCOc1ccnc(C[S+]([O-])c2nc3ccccc3[nH]2)c1C (stereo unspecified) [Rabeprazole] | – | -1.07 | 1.62 | 0.43 | 1.56 | -0.33 | 0.01 | -0.92 | 1.62 | 0.32 | 0.23 | 0.63 | 0 | -0.81 | 2.01 | 0.85
6 | CCOc1ccc2nc3cc(N)ccc3c(N)c2c1 [Ethacridine lactate monohydrate] | 12.86 ± 0.11 | 5.99 | 1.84 | -8.13 | -7.71 | – | – | – | 3.54 | 5.56 | -6.59 | -5.24 | -2.52 | – | 4.4 | –
7 | Cc1cnc(NC(=O)C2=C(O)c3ccccc3S(=O)(=O)N2C)s1 [Meloxicam] | 12.77 ± 0.087 | -0.52 | -0.61 | -0.19 | -0.98 | -0.94 | -0.89 | -0.26 | -0.41 | -1.09 | -0.88 | -1.43 | – | – | -0.59 | -0.61
8 | CO/N=C(\C(=O)N[C@@H]1C(=O)N2C(C(=O)O)=C(CSc3nc(C)c(CC(=O)O)s3)CS[C@H]12)c1csc(N)n1 [Cefodizime Sodium] | 12.4 ± 0.13 | -0.97 | -0.39 | 0.88 | 0.22 | -1.04 | -0.46 | 0.34 | -0.84 | – | -0.09 | -0.74 | -0.81 | 0.26 | -0.25 | 0.66
9 | Nc1ccc(/N=N/c2ccccc2)c(N)n1 [Phenazopyridine HCl] | 12.5 ± 0.25 | 0.28 | 0.42 | -2.82 | -2.56 | – | 0.02 | – | 0.92 | 0.39 | -1.7 | – | – | 2.41 | 1.88 | -2.46
10 | C[C@@H](O)[C@H]1C(=O)N2C(C(=O)O)=C(S[C@@H]3CN[C@H](C(=O)N(C)C)C3)[C@H](C)[C@H]12 [Meropenem Trihydrate] | – | 0.89 | 0.38 | -0.82 | 0.63 | 0.14 | 1.13 | -0.82 | 0.55 | 0.4 | -0.48 | -0.3 | -0.25 | -0.19 | 1.09 | -0.59
11 | CO/N=C(\C(=O)N[C@@H]1C(=O)N2C(C(=O)OC(C)OC(C)=O)=C(COC(N)=O)CS[C@H]12)c1ccco1 (stereo partly specified) [Cefuroxime axetil] | 12.59 ± 0.065 | -0.61 | -0.95 | – | -0.86 | -1.34 | -0.74 | 0.26 | -0.54 | -0.11 | – | -0.64 | 0.39 | -0.04 | -0.4 | 0.15
